# BAZ2B block: blocks human BAZ2B. AlphaScreen BAZ2B-H3K14Ac peptide displacement. Potency, µM (series often up to 114 µM), for the others: at the top dose activity change, negative = inhibition, hits mostly inhibitors. actives 4.4% (n = 360,000). AID 504333; also: % is scaled to controls: 0 for no effect and ±100 for the full control effect; nearly all actives have a fitted effect of over 60% in size
#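 AlphaScreen displacement of biotin-H3(5-23)K14Ac peptide (50 nM final) from BAZ2B (50 nM final) in PBS pH 7.4, 0.01% Tween-20; complex preformed 30 min RT, then compounds (top 110 uM) 30 min RT, beads 20 min dark.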
# HP1b binding inh: HP1-beta chromodomain-methylated histone interaction inhibition. AID 540317. Potency, µM (titrated, usually from 114 µM), for inactives: at the highest dose activity change, negative = inhibition, hits mostly inhibitors. AlphaScreen HP1-beta / biotin-H3K9me3 peptide binding. actives 0.56% (n = 390,000); also: nearly all actives have a fitted effect of over 70% in size
# Target sequence (P83916 whole entry, looked up): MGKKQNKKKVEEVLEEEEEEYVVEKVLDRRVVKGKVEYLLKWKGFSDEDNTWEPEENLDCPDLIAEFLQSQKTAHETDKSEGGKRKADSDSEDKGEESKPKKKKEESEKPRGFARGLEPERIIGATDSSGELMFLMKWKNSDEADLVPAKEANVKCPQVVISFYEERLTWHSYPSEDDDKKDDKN
#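 Compound inhibition of the preformed complex between 50 nM HP1-beta and 50 nM biotinylated H3K9me3 peptide was read by AlphaScreen. Buffer was PBS pH 7.4 with 0.01% Tween-20. Incubations ran 30 min at room temperature, with 10 ug/mL donor/acceptor beads.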
# PLK1 PBD inh: PLK1 (human) polo-box domain binding inhibition; P53350; Plk1 PBD binding of FITC phosphopeptide, fluorescence polarization; Potency, µM, for inactives: max response, negative = inhibition, actives largely listed as inhibitors; actives 2.8% (n = 360,000); also: series mostly up to about 57 µM; % is scaled to controls: 0 for no effect and ±100 for the full control effect; nearly all actives have a fitted effect of over 65% in size
# Sfp PPTase inh: blocks B. subtilis Sfp PPTase activity; actives 3.5% (n = 310,000); Biochemical Sfp PPTase activity, qHTS; Potency, µM, inactives show largest response in the series, negative = inhibition, most hits filed as inhibitors;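 also: the enzyme is Sfp with the accession as filed and its product quenches rhodamine fluorescence; 0% = enzyme reaction without inhibitor and -100% = no enzyme wells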
#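 Reaction rates are the 30-min fluorescence difference (ex 525, em 598 nm) in wells containing 15 nM Sfp, 5 uM rhodamine-CoA and 12.5 uM BHQ-2-YbbR at pH 7.6 with 10 mM MgCl2.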
# JMJD2A Tudor inh: JMJD2A Tudor domain (human) inhibition. actives 4.4% (n = 390,000). Potency, µM (doses to about 114 µM), inactives show top-dose activity change, negative = inhibition, usual class: inhibitors. AlphaScreen JMJD2A-Tudor / H3K4me3 peptide binding; also: % is scaled to controls: 0 for no effect and ±100 for the full control effect; nearly all actives have a fitted effect of over 50% in size
# G9a block: blocks human histone lysine methyltransferase G9a. actives 8.8% (n = 350,000). Q96KQ7. G9a H3K9 monomethylation, AlphaScreen, 2 h. Potency, µM (titrated, usually from 102 µM), for inactives: top-dose activity, negative = inhibition, usual class: inhibitors. AID 504332; also: % is scaled to controls: 0 for no effect and ±100 for the full control effect; nearly all actives have a fitted effect of over 75% in size
# Target sequence (Q96KQ7 913-1193 limits assumed): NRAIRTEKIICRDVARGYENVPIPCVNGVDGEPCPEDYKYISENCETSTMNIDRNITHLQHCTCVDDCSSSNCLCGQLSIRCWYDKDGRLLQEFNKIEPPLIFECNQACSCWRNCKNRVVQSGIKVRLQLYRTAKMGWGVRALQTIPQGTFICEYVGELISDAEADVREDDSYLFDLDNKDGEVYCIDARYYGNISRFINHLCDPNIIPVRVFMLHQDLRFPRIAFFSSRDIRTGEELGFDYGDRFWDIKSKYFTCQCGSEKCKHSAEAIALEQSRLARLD
#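 AlphaScreen read-out: biotin-H3K9 peptide (500 nM) methylation by 20 nM enzyme with 20 uM SAM, 2 h at room temperature after 15 min compound preincubation; anti-monomethyl H3K9 antibody plus donor/acceptor beads, 10 min dark.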
# * hit, by the source's call; ? = inconclusive; nt = not tested or not shown; ! = not confirmed by another sample; [ ] = dose if it differs, or a comment. An excerpt weighted towards active compounds, which were near 12% of everything screened. Calls follow the shape of the dose curve; as a rule, active = well fitted curve in the direction sought with a large enough effect; inconclusive = small, poorly fitted or top-dose-only effect, or another doubt; inactive = no such curve, though single readings can be large; an effect the other way counts as inactive or inconclusive. Potency is read from the fitted curve at half-maximal effect.
SMILES,BAZ2B block,HP1b binding inh,PLK1 PBD inh,Sfp PPTase inh,JMJD2A Tudor inh,G9a block
Cc1ccc(S(=O)(=O)Nc2ccc3c(c2)CC(=O)N([C@H](C)CO)C[C@@H](C)[C@H](CN(C)S(=O)(=O)c2ccccc2)O3)cc1,nt,5.3%,21.2µM*,nt,?,nt
COC(=O)C1=C(N)Oc2cc(C)oc(=O)c2C12C(=O)Nc1ccccc12 (stereo not given),nt,24.1%,23.8µM*,-4.8%,?,15.1%
Cc1ccccc1NC(=O)CCl,0.1%,36.1%,-6.2%,15.4%,-9.1%,4.9%
COC[C@H]([C@@H](O)[C@@H](O)C(=O)NCC[C@@H](C)c1nc(/C=C/C[C@H]2OC3(C[C@H](O)[C@H]2C)OC([C@@H](C[C@@H](O)[C@@H](C)[C@@H](O)[C@@H](C)/C=C(C)/C(C)=C/C=C/C(C)=C\C#N)OC)[C@@H](OP(=O)(O)O)C3(C)C)co1)N(C)C (stereo not given in full),nt,nt,nt,16.4%,nt,27.1%[59 µM]
C[N+]1([O-])[C@@H]2CC[C@H]1CC(OC(=O)[C@@H](CO)c1ccccc1)C2 (stereo not given in full),nt,nt,nt,-10.8%,nt,22.1%[5.15 µM]
C[C@@H]1Cc2c(Cl)cc(C(=O)N[C@H](Cc3ccccc3)C(=O)O)c(O)c2C(=O)O1,nt,nt,nt,6.3%,nt,nt
C[N+](C)(C)CC#CCN1CCCC1=O,nt,-0.1%,-17.3%,6.7%,?,0.631µM*
C[C@@H](C1CC[C@@]2(O)C3=CC(=O)[C@@H]4C[C@@H](O)[C@@H](O)C[C@]4(C)[C@H]3CC[C@]12C)[C@H](O)CCC(C)(C)O (stereo not given in full),nt,63.8%,nt,1.9%,-5.5%,nt
O=C(NCc1nnc(SCC(=O)N2CCN(c3ccccc3)CC2)o1)c1ccco1,-3.0%,-3.7%,26.7µM*,8.0%,?,-8.1%[59 µM]
Cc1nc2ccc(P(=O)(O)O)cc2s1,?,nt,nt,-81.3%,nt,44.7µM*
Cc1ccc(S(=O)(=O)Oc2ccccc2C=C2C(=O)NC(=O)NC2=O)cc1,nt,nt,4.74µM*,nt,nt,nt
Cc1c(O)c(O)cc2c1CC=C1[C@]3(C)CC[C@]4(C)CC[C@@](C)(C(=O)O)CC4[C@]3(C)CC[C@]12C (stereo not given in full),nt,nt,nt,-9.1%,nt,nt
c1cncc(CNCCN2CCNCC2)c1,nt,24.9%,-3.9%,nt,-2.1%,nt
CN1CCC[C@@H]1c1cccnc1,nt,nt,nt,21.7%,nt,-43.3%[59 µM]
O=C(N/N=C/C1C(=O)NC(=S)N(c2ccccc2)C1=O)c1cc(Br)c(O)c(Br)c1 (stereo not given),10.4%,-22.2%,3.36µM*,-13.5%,10µM*,44.7µM*
[O-]/[N+](=C/c1cccnc1)c1ccc(Br)cc1,?,-2.9%,10.6µM*,12.6µM*,-28.3%,?
N#Cc1ccc(CN2CC3(CCNCC3)C2)cc1,nt,nt,nt,-18.9%,nt,-3.6%[12.7 µM]
CCOC(=O)c1c(-n2c(C)cc(C=C3C(=O)NC(=O)NC3=O)c2C)sc2c1CCCC2,4.9%,35.8%,?,-28.0%,0.8%,?
CC(C)(C)n1nnnc1C(c1cccc2ccccc12)N1CCC2(CC1)C(=O)NCN2c1ccccc1 (stereo not given),nt,nt,0.4%,nt,nt,nt
CC(=O)CCC(C)=O,-0.8%,36.2%,-9.9%,nt,-15.9%,1.8%[0.501 µM]
CC(C)C1C(=O)N2CCC[C@H]2[C@]2(O)O[C@](NC(=O)[C@@H]3C=C4c5cccc6[nH]cc(c56)C[C@H]4N(C)C3)(C(C)C)C(=O)N12 (stereo not given in full),nt,nt,nt,?,nt,-33.2%[59 µM]
Fc1ccc(C(OCCN2CCN(C/C=C/c3ccccc3)CC2)c2ccc(F)cc2)cc1,nt,nt,nt,44.7µM*,nt,11.2µM*
C[C@@H]1O[C@H](O[C@H]2C[C@@H](O)[C@@]3(CO)[C@H]4[C@@H](O)C[C@]5(C)[C@@H](C6=CC(=O)OC6)CC[C@]5(O)[C@H]4CC[C@]3(O)C2)[C@@H](O)[C@H](O)[C@@H]1O,nt,nt,nt,15.3%,nt,24.1%[21.5 µM]
CCCN(CCC)CCc1ccc(O)c(O)c1,nt,nt,nt,-23.7%,nt,20µM*!
C=CCn1c(O)c(C(CC)=NCCc2ccccc2)c(=O)[nH]c1=O,-6.4%,14.8%,-6.3%,4.3%,-10.5%,-9.7%
S=c1[nH]nc(Cn2c(-c3ccccn3)nc3ccccc32)n1-c1ccc2c(c1)OCCO2,-5.8%,?,-14.6%,79.4µM*,3.16µM*,-134.8%[59 µM]
